The record followed here is PubChem BioAssay AID1985 (Southern Research Specialized Biocontainment Screening …, 2009).

Screen size: about 2,300 compounds; about 1,000 (43%) were called active. No rule for the calls is given here. So high a share suggests a set chosen from earlier hits. The list shows a part of the results. Entries with a potency or affinity are not part of this list.

This assay in a line: modified counter assay using GFP fluorescence, PhoP regulon inhibitor project, dose response (AID 1985). Particulars: S. Typhi, 4 h; series mostly up to 150 µM.
Consider `Cc1oc2c(O)c(O)ccc2c(=O)c1-c1ccccc1`, for which the outcome was inactive.

As to `CCN(CC)S(=O)(=O)c1ccc(N2CCOCC2)c(C(=O)O)c1`, the molecule was classed as inactive.

In the case of `CCCC(=O)N1CCN(c2ccc(NC(=S)NC(=O)c3cccc(C)c3)cc2)CC1`, the molecule was classed as inactive.

With `CCCNC(=O)C1CCN(c2ccc(S(=O)(=O)N3CCOCC3)cc2Cl)CC1`, the molecule was classed as inactive.

As to `CCOc1ccc2nc(NC(=O)C3=NNC(=O)CC3)sc2c1`, the outcome was inactive.

As to `Cc1ccccc1Oc1ccc(Oc2ccccc2C)nn1`, the result was inactive.

Regarding `Cc1ccc(NC(=O)CCNC(=O)c2ccccc2)cc1F`, the result was inactive.

In the case of `CC(=O)c1cccc(NC(=O)CCC2CCCC2)c1`, the call was inactive.

Consider `O=C(c1ccc2c3c(cccc13)CC2)C1CCCN(Cc2ncc[nH]2)C1` (stereo not drawn), for which the call was inactive.

In the case of `COCC1CCCN(Cc2cn[nH]c2-c2cc3ccccc3o2)C1` (stereo not drawn), the outcome was inactive.

Consider `COc1ccccc1NC(=O)CSC1CC(=O)N(c2ccc3c(c2)OCO3)C1=O` (stereo not drawn), for which the molecule was called inactive.

On to `NS(=O)(=O)c1ccc(CCNS(=O)(=O)c2cccc(C(=O)O)c2)cc1`, for which the result was inactive.

Regarding `COc1cccc(C(=O)CC(=O)C(=O)Nc2cc(OC)c(OC)c(OC)c2)c1`, the molecule was classed as inactive.

For the molecule `Cc1ccc(/C=C2\SC(=S)N(c3cccnc3)C2=O)o1`, the molecule was called inactive.

`COc1ccc(OC)c(NC(=O)CSc2nnc3ccc(-c4ccncc4)nn23)c1`: the outcome was inactive.

For the molecule `Cn1c(CN2CCCCC2)nc2cc(NS(=O)(=O)c3ccc(Cl)cc3)ccc21`, the outcome was inactive.

As to `CCOC(=O)C1=C(C)NC(=O)NC1c1ccc(NC(C)=O)cc1` (stereo not drawn), the result was inactive.

Take `COC(=O)CNC(=O)c1ccc(=O)oc1`: the outcome was inactive.

As to `CN1CCCN(C(=O)COc2ccc(F)cc2Cl)CC1`, the call was inactive.

Consider `CN1CCN(c2ccc(C(=O)c3cn(-c4ccc(F)c(Cl)c4)nn3)cc2)CC1`, for which the call was inactive.

Take `CN1CCC(=C2c3ccccc3C=Cc3ccccc32)CC1`: the call was inactive.

On to `CCn1c(-c2ccncc2)n[nH]c1=S`, for which the result was inactive.

Take `COc1cc(C)c(Cl)cc1S(=O)(=O)n1cnc(C)c1`: the molecule was called inactive.

Consider `Cn1c(=NC(=O)COc2ccccc2)sc2cccc(F)c21`, for which the outcome was inactive.

For the molecule `O=[N+]([O-])c1ccc(O)c2ncccc12`, the result was inactive.

`C#CC(=O)N(c1cccc(OC)c1)C(C(=O)NC1CCCC1)c1cccs1` (stereo not drawn): the molecule was called inactive.

Consider `CCN(CC)CCSc1nnc2c3ccccc3n(Cc3ccccc3)c2n1`, for which the result was inactive.

Turning to `C=CCn1c(C)cc(C(=O)CSc2n[nH]c(N)n2)c1C`, the outcome was inactive.

As to `Cc1nc2scc(C)n2c(=O)c1S(=O)(=O)N1CCN(c2cccc(C(F)(F)F)c2)CC1`, the molecule was called inactive.

Turning to `O=[N+]([O-])c1ccc(N2CCNCC2)cc1NCc1cccnc1`, the outcome was inactive.

Turning to `COc1nnc(-c2ccc(N3CCOCC3)c(NC(=O)c3ccc(C)cc3)c2)c2ccccc12`, the molecule was called inactive.

Turning to `CN(C)CCCN(C(=O)c1cc2cc([N+](=O)[O-])ccc2s1)c1nc2cc3c(cc2s1)OCCO3`, the molecule was classed as inactive.

As to `CCSC1=NCN(CCCC(=O)O)CN1`, the molecule was classed as inactive.

For the molecule `COc1cc(C(=O)N/N=C/c2coc3ccccc3c2=O)cc(OC)c1OC`, the molecule was called inactive.

Regarding `CC(C)C(c1nnnn1Cc1ccccc1)N(CCCO)Cc1cc2cc3c(cc2[nH]c1=O)OCO3` (stereo not drawn), the outcome was inactive.

For the molecule `CC(C)Cc1nc(N2CCOCC2)c(C#N)c2c1COC(C)(C)C2`, the molecule was classed as inactive.

Regarding `CCNC(=S)N1CCN(CC)CC1`, the result was inactive.

As for `COc1ccc(OC)c(NC(=O)CCNS(=O)(=O)c2ccc3c(c2)c(=O)n(C)c(=O)n3C)c1`, the outcome was inactive.

Regarding `CCOC(=O)c1[nH]c2ccc(Cl)cc2c1NC(=O)c1nonc1C`, the molecule was called inactive.

With `Cc1cc(Cl)ccc1OCC(=O)N/N=C/c1ccncc1`, the call was inactive.

Regarding `Cc1ccc(/C=N/NC(=O)Cc2cccn2C)cc1`, the result was inactive.

Take `NS(=O)(=O)c1cc2c(cc1Cl)NC(Cc1ccccc1)NS2(=O)=O` (stereo not drawn): the call was inactive.

In the case of `CN(Cc1ccccc1)S(=O)(=O)c1csc(C(N)=O)c1`, the outcome was inactive.

Take `Cn1cc(S(=O)(=O)Nc2ccc(OC(F)(F)F)cc2)c(=O)n(C)c1=O`: the molecule was called inactive.

Take `CCOc1ccc2ccccc2c1C(=O)N[C@@H]1C(=O)N2[C@@H]1SC(C)(C)[C@@H]2C(=O)O`: the molecule was called inactive.

Consider `O=C(c1ccccc1)N1CCN(c2ccc([N+](=O)[O-])c(NCc3ccco3)c2)CC1`, for which the result was inactive.

For the molecule `CN(C)C(=O)CSc1nnc(Cc2ccc([N+](=O)[O-])cc2)o1`, the molecule was classed as inactive.

`COc1ccc(CCC(=O)NCc2cn3ccccc3n2)cc1`: the molecule was called inactive.

Consider `CCOC(=O)CSc1nnc2c(n1)C1(C)CCC2C1(C)C` (stereo not drawn), for which the call was inactive.

With `O=C(N/N=C/c1ccc(N2CCOCC2)cc1)c1ccc(O)cc1`, the molecule was classed as inactive.

As to `CC(C)=CCN1CCN(Cc2nc(-c3ccccc3)cs2)CC1CCO` (stereo not drawn), the molecule was called inactive.

Take `CC1CCCCN1S(=O)(=O)c1ccc(S(=O)(=O)NCCc2ccncc2)cc1` (stereo not drawn): the molecule was called inactive.

As to `Brc1ccc2nc(-c3c[nH]c4ccccc34)cn2c1`, the call was inactive.

Regarding `Cc1cccc(OCC(=O)NNc2c3ccccc3nc3ccccc23)c1`, the result was inactive.

In the case of `CC1(C)CC(CCNC(=O)c2ccc(-n3cnnn3)cc2)CC(C)(C)N1`, the call was inactive.

Consider `Cc1cc(=O)n(CC(C)C)c(O)c1C#N`, for which the outcome was inactive.

As to `Cc1onc(C(=O)/C=C/N(C)C)c1C(=O)Nc1nccs1`, the molecule was called inactive.

Regarding `CCOc1ccccc1-c1cc(-c2ccccc2)nc2c1c(=O)n(C)c(=O)n2C`, the result was inactive.

Turning to `C=C(C)COc1ccc2c(C)c(CCC(=O)NC3CC3)c(=O)oc2c1`, the result was inactive.

Consider `N#Cc1ccc(-c2ccc(OCC(=O)NCCCN3CCCC3=O)cc2)cc1`, for which the molecule was classed as inactive.

With `CC1(C)CC(=O)C(C(=O)/C=C/NCCc2ccccc2)C(=O)C1`, the molecule was classed as inactive.

`CC(C)(C)c1ccc(NC(=O)NCc2ccco2)cc1`: the molecule was called inactive.

For `Cc1ccc(SCc2[nH]nc3c2C(c2cccnc2)C(C#N)=C(N)O3)cc1` (stereo not drawn), the outcome was inactive.

As to `Nc1cc(N2CCOCC2)c(Cl)cc1[N+](=O)[O-]`, the call was inactive.

As for `C=C(C)Cn1c(SCC#N)nc2ccccc2c1=O`, the molecule was called inactive.

In the case of `COc1cccc(CNC23CC4CC(CC(C4)C2)C3)c1OCc1ccccc1`, the molecule was called inactive.

Take `Cc1ccc(NC(=S)NCc2cccnc2)cc1`: the outcome was inactive.

Consider `Cc1ccc(NC(=S)NCc2cccs2)cc1`, for which the result was inactive.

Regarding `COc1cccc(CNS(=O)(=O)c2ccc3c(c2)NC(=O)CS3)c1`, the molecule was called inactive.

In the case of `CC(c1ccccc1)(c1ccccc1)c1ccncc1`, the molecule was classed as inactive.

On to `CC(C)SCc1nc2ccccc2[nH]1`, for which the result was inactive.

As for `Nc1cncc(C(=O)O)c1`, the molecule was called inactive.

In the case of `C/C(=N\NC(=O)COc1ccccc1[N+](=O)[O-])c1cccs1`, the molecule was classed as inactive.

As for `CCCC(=NCc1ccccc1)C1=C(O)C(C(=O)OC)C(C)(C)CC1=O` (stereo not drawn), the molecule was called inactive.

In the case of `CN1C2=CC=CC=CC2=[N+](C)C12C=CC(=[N+]([O-])[O-])C=C2[N+](=O)[O-]` (stereo not drawn), the molecule was classed as inactive.

As for `Cc1cc(Br)cc2cn[nH]c12`, the outcome was inactive.

As for `CCCN1C(=O)c2ccc(C(=O)Nc3nccs3)cc2C1=O`, the molecule was called inactive.

In the case of `O=C(COc1ccc2ccccc2c1)Nc1nccs1`, the call was inactive.

As to `O=C(CCl)Nc1nccs1`, the result was inactive.

As for `O=C(Nc1ccccc1)Nc1cccc(Cl)c1`, the call was inactive.

`Cc1[nH]c(=O)[nH]c(=O)c1S(=O)(=O)N1CCCC(C(=O)NCc2ccc3c(c2)OCO3)C1` (stereo not drawn): the result was inactive.

Turning to `COc1ccc(NC(=O)N(CCc2ccccc2)Cc2cc3c(C)cc(C)cc3[nH]c2=O)cc1`, the call was inactive.

For `CCCOc1ccc(N2C(=O)C3C(C(C)C)NC4(C(=O)c5ccccc5C4=O)C3C2=O)cc1` (stereo not drawn), the outcome was inactive.

On to `COc1ccc(OC)c(S(=O)(=O)N2CCC(C(=O)NCc3ccccc3OC)CC2)c1`, for which the result was inactive.

Consider `O=C(NCc1ccccc1)c1ccc(CNc2c(N3CCCC3)c(=O)c2=O)cc1`, for which the molecule was called inactive.

As for `Cc1ccc(C(C(=O)NCCc2ccccc2)N(C(=O)c2csnn2)C2CC2)o1` (stereo not drawn), the call was inactive.

Take `CCC(C)(c1ccc(C(=O)OC)s1)c1ccc(C(=O)OC)s1`: the outcome was inactive.

Consider `CN1C(=O)/C(=C2/C=Cc3ccccc3N2CCCS(=O)(=O)O)SC1=S`, for which the molecule was classed as inactive.

Regarding `COc1ccccc1-n1c(SCC(=O)O)nnc1-c1ccc(S(=O)(=O)N2CCCCC2)cc1`, the result was inactive.

Take `O=C(Nc1ccc(F)cc1)C1CCC(CNc2c(N3CCCCC3)c(=O)c2=O)CC1` (stereo not drawn): the outcome was inactive.

For the molecule `CCCC(c1nnnn1Cc1ccc(OC)cc1)N1CCN(c2ccccc2OC)CC1` (stereo not drawn), the molecule was called inactive.

On to `Oc1c(CN2CCOCC2)cc(COCc2ccccc2)c2cccnc12`, for which the outcome was inactive.

Turning to `COc1ccccc1Oc1coc2c(CN3CCN(C)CC3)c(O)ccc2c1=O`, the result was inactive.

For `Oc1ccc(CN2CCN(c3ccccc3)CC2)c2cccnc12`, the result was inactive.

With `Cc1c(C(=O)N2CCN(Cc3ccccc3)CC2)sc2ncnc(N3CCOCC3)c12`, the outcome was inactive.

With `N#C/C(=C\c1ccc(O)c(O)c1)C(=O)c1ccc(O)c(O)c1`, the result was inactive.

For `COc1ccc(CNC(=O)CCC(=O)N2C[C@H]3C[C@H](C2)c2cccc(=O)n2C3)cc1`, the molecule was called inactive.

Turning to `CCOC(=O)Cc1nn(C)c(=O)c2ccccc12`, the outcome was inactive.

For the molecule `O=C(/C=C/c1c(F)cccc1Cl)N1CCOCC1`, the outcome was inactive.

For the molecule `COc1cc(OC)nc(NC(=O)C(C)C)n1`, the molecule was classed as inactive.

Take `NC(=O)c1c(NC(=O)CSc2nc(N)cc(=O)[nH]2)sc2c1CCCC2`: the molecule was classed as inactive.

With `COCc1cc(=O)n2[nH]c(C)nc2n1`, the molecule was called inactive.

For `Nc1ccc(S(=O)(=O)Nc2ccc(Cl)nn2)cc1`, the molecule was classed as inactive.

In the case of `CC1=C(c2ccccc2)SC2=NCCN21`, the molecule was called inactive.

`CN(C)CCNC(=O)c1ccc(COc2ccc(Cl)cc2Cl)cc1`: the outcome was inactive.

Take `O=C(COc1ccc(Cl)cc1)N1CCCCC1`: the molecule was classed as inactive.

With `O=C(NCc1cccnc1)c1ccc(COc2ccc(Cl)cc2)cc1`, the molecule was called inactive.

Turning to `Clc1ccc(OCc2nn3c(C4CCCCC4)nnc3s2)c(Cl)c1`, the result was inactive.

Consider `CC(=O)Nc1nc(C)c(-c2csc(Nc3ccc(O)cc3)n2)s1`, for which the call was inactive.

On to `Cc1c(O)cccc1C(=O)N[C@@H](CSc1ccccc1)[C@H](O)CN1C[C@H]2CCCC[C@H]2C[C@H]1C(=O)NC(C)(C)C`, for which the molecule was called inactive.

With `CCc1nc(SCC(=O)NCCc2ccccc2)c2c(=O)n(C)c(=O)n(C)c2n1`, the outcome was inactive.

As for `Cc1cc(=O)oc2c(CN(C)Cc3ccccc3)c(O)ccc12`, the result was inactive.

In the case of `O=C(N/N=C\c1ccc(F)cc1)c1ccc(F)cc1`, the molecule was called inactive.
